High-throughput results: PubChem BioAssay, National Center for Advancing Translational Sciences (NCATS)
In the library only some 10% were active in any assay of this set; here they are far more common.
Pf growth 96h = inhibits malaria parasite growth, 96 h; actives 6.9% (n = 320,000); Potency, µM (doses to about 28.7 µM), actives largely listed as inhibitors; P. falciparum luciferase reporter growth, 96 h; AID 504834; active = well fitted inhibition curve with a large enough effect; inconclusive = small, poorly fitted or top-dose-only effect, or another doubt; inactive = no such curve, though single readings can be large or run the other way
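96 h incubation, 37 C, 5% CO2, of luciferase-reporter P. falciparum-infected RBCs (2% hematocrit, 0.05% parasitemia final) with test compounds; endpoint luminescence.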
SARS PLpro yeast = SARS-CoV PLP inhibition in yeast | S. cerevisiae expressing SARS-CoV PLpro, growth rescue | AID 485353 | Potency, µM (titrated, usually from 32.9 µM), most hits filed as activators | actives 0.19% (n = 330,000); also: nearly all actives have a fitted effect of over 55% in size
Pf growth 48h = P. falciparum growth inhibition at 48 hours (one generation); actives 5.9% (n = 310,000); Potency, µM (titrated, usually from 28.7 µM), usual class: inhibitors; AID 504832; P. falciparum luciferase growth in erythrocytes, 48 h; active = well fitted inhibition curve with a large enough effect; inconclusive = small, poorly fitted or top-dose-only effect, or another doubt; inactive = no such curve, though single readings can be large or run the other way
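First compound was added to culture medium, then infected red cells at 0.1% parasitemia and 2% hematocrit (final). After incubation at 37 C under 5% CO2, luciferase detection reagent was dispensed and light output recorded.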
NS1 function inh = blocks influenza NS1 protein function; actives 0.4% (n = 270,000); AID 2326; Potency, µM (series often up to 46.1 µM); also: actives are rising curves; nearly all actives have a fitted effect of over 50% in size
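In this qHTS, NS1 from influenza A is expressed in budding yeast, where it slows growth. Cells are switched from glucose to 2% galactose medium (pH 6.0, -URA), treated with compound, and growth recovery is read at OD600.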
A number is an active result; - = inactive; ? = inconclusive; . = no result shown; [ ] = another dose, or the depositor's remark. Unless noted, calls follow the shape of the full dose curve.

SMILES	Pf growth 96h	SARS PLpro yeast	Pf growth 48h	NS1 function inh
CCCN(CC(=O)Nc1ccccc1OC)C(=O)c1cccc(S(=O)(=O)Nc2ccc(OC)cc2)c1	?	-	?	.
CCN1C(=O)[C@H]2[C@@H](c3ccc(-c4ccccc4)cc3)N[C@@](Cc3ccccc3)(C(=O)OC)[C@H]2C1=O	?	-	10µM	.
Cc1ccc(NC(=O)C2CCN(S(=O)(=O)c3ccc4c(c3)CC(C)N4C(=O)C3CCC3)CC2)nc1 (stereo unspecified)	?	-	?	-
Cc1ccc(C)c(Cn2nnc(C(=O)Nc3ccc4c(c3)OCCO4)c2N)c1	-	-	?	.
COc1cc(OC)cc(-c2nnc(SCC(=O)N3CCOCC3)o2)c1	-	?	3.7µM	-
O=c1cc[nH]c(=S)[nH]1	-	.	-	.
O=C(CCN1CCc2ccccc21)c1ccc2c(c1)OCCO2	2.1µM	-	5.2µM	-
N/C(Cc1cccc2ccccc12)=N\OC(=O)Cc1cccs1	-	-	?	-
CN(C)S(=O)(=O)c1cc(NC(=O)c2ccc(-n3ccnc3)c([N+](=O)[O-])c2)ccc1Cl	?	-	8.3µM	-
c1ccc(-c2csc(Nc3cccnc3)n2)nc1	-	-	-	-
C=CCNc1ncnc2sc(SC)nc12	-	-	-	-
CC1CCN(S(=O)(=O)c2cn(CC(=O)Nc3ccc(C#N)cc3)cn2)CC1	?	-	-	-
O=C(NC1CCCCCC1)C1CCN(S(=O)(=O)c2ccccc2)CC1	2.94µM	-	-	-
CCN1C(=O)[C@H]2[C@@H](c3ccc(-c4cccc(Cl)c4)c(OC)c3)N[C@@](Cc3ccccc3)(C(=O)OC)[C@H]2C1=O	0.415µM	-	2.08µM	.
CCOc1ccc2[nH]c3c(c2c1)CNCC3	-	-	?	-
O=C(Nc1ccc(S(=O)(=O)Nc2ncccn2)cc1)c1ccccc1	1.2µM	-	-	-
O=c1cc(-c2ccccc2)nc(SCCOc2ccccc2Cl)[nH]1	7.4µM	-	-	-
CCSc1ccc2c(c1)N(CCCN1CCN(C)CC1)c1ccccc1S2	?	.	9.3µM	.
Cc1ccc(N2CCN(S(=O)(=O)c3c(C)nc4scc(C)n4c3=O)CC2)c(C)c1	?	-	-	-
CSc1nc2ccc(Cl)cc2[nH]1	-	-	-	-
Cc1ccc(C)c(SCC(=O)Nc2cc(S(=O)(=O)N3CCOCC3)ccc2C)c1	?	-	?	.
COc1ccc(S(=O)(=O)CC2(O)CCN(C(=O)C(C)(C)C)CC2)cc1	-	-	-	.
C[C@@H](NC(=O)[C@@H]1Cc2ccccc2CN1)C(=O)Nc1ccc2c(c1)OCO2	?	-	-	-
FC(F)(F)c1ccc(Nc2nnnc3ccccc23)cc1	1.5µM	-	1.3µM	.
C/C(NCCN1CCOCC1)=C(\C#N)C(N)=O	1.65µM	-	-	-
SMILES	Pf growth 96h	SARS PLpro yeast	Pf growth 48h	NS1 function inh
Cc1ccc(C)c2sc(N3CCN(C(=O)c4ccc([N+](=O)[O-])o4)CC3)nc12	0.329µM	-	0.828µM	.
CC(=O)N1CCN(C(=O)COC(=O)COc2c(C)cc(C)cc2C)CC1	-	-	-	.
Cc1ccc(C)c(CSc2nnc(-c3cccnc3)o2)c1	13µM	-	?	-
N[C@@H](COP(=O)(O)O)C(=O)O	.	.	.	-
COCCN(C(=O)COC(=O)Cc1coc2cc3c(cc12)CCC3)c1c(N)n(Cc2ccccc2)c(=O)[nH]c1=O	-	-	-	.
Cc1ccc(C(=O)OCc2nnc(-c3ccccc3)o2)cc1S(=O)(=O)N1CCOCC1	-	-	-	.
COc1ccccc1CNn1c(-c2cccc(C)c2)nc2ccccc2c1=O	12µM	-	.	-
CNC(=S)N(C)/N=C1/C(=O)N(Cc2c(Cl)cccc2Cl)c2ccccc21	?	-	?	.
CCc1ccc2c(c1)cc(CN(C(=S)Nc1cccc(C)c1)C1CC1)c1nnnn12	2.3µM	-	?	-
COc1ccc(NC2=CC(=O)CC(c3ccccc3)C2)cc1 (stereo unspecified)	-	-	?	-
CN(CC(=O)Nc1c(Cl)cccc1Cl)C(=O)Cc1ccc2c(c1)CCC2	-	-	-	.
COc1ccc(-n2ccnc2SCC(=O)NO)cc1	?	-	1.3µM	.
CC(=O)NC(CC(=O)O)C(=O)O (stereo unspecified)	-	.	-	.
CCC(C)(C)n1nnnc1C(c1cc2cc3c(cc2[nH]c1=O)OCO3)N1CCCCC1 (stereo unspecified)	-	-	?	-
COc1cccc(CC2(CO)CCCN(Cc3sc(N4CCCC4)nc3Cl)C2)c1 (stereo unspecified)	15µM	-	?	-
O=C(O)CCCn1cc(NC(=O)c2sc3ccccc3c2Cl)cn1	-	-	-	-
CCCN1CCN(C(=O)CCn2c(=O)c3cccn3c3cccnc32)CC1	-	-	-	-
CCN(CC)S(=O)(=O)c1ccc(N2CCCC2)c(NC(=O)C2CCCCC2)c1	-	-	-	-
O=C(CN1C(=O)c2ccccc2C1=O)NN1C(=O)c2ccccc2C1=O	-	-	-	-
COc1ccc(S(=O)(=O)N2CCN(CCc3ccccc3)CC2)cc1	?	-	-	-
COc1ccccc1-c1cc(C(=O)N2CCN(S(=O)(=O)c3ccc(C)cc3)CC2)[nH]n1	14.7µM	-	0.465µM	-
COc1ccc(OC)c(NC(=O)c2cccnc2Sc2cc(C)ccc2C)c1	?	?	10.4µM	-
COc1ccc(S(=O)(=O)N2CCN(C(=O)c3cc(-c4ccc(Br)cc4)n[nH]3)CC2)cc1OC	?	-	9.28µM	-
COc1ccccc1CN(Cc1cc2cc(C)ccc2[nH]c1=O)Cc1nnnn1CC1CCCO1 (stereo unspecified)	10.4µM	-	7.38µM	-
O=[N+]([O-])c1ccc(O)c(/C=N/NC2=NS(=O)(=O)c3ccccc32)c1	-[5.75 µM]	?	2.62µM	.
SMILES	Pf growth 96h	SARS PLpro yeast	Pf growth 48h	NS1 function inh
CCOc1cc(C(=O)Nc2ccc(NC(C)=O)cc2)ccc1OCC(=O)N1CCCCC1	12µM	-	-	-
Cc1ccc(CN(C)C(=O)COC(=O)CSc2cc(C)c3ccccc3n2)cc1	-	-	-	.
O=C(NCCc1c[nH]c2ccccc12)OCCCCOC(=O)NCCc1c[nH]c2ccccc12	?	-	10µM	.
COc1ccc(O[C@H]2C=C[C@@H](c3ccccc3)O[C@@H]2COC(=O)CC/C(C)=N/O[C@@H](C)c2cc(-c3c(C)cc(C)cc3C)no2)cc1	2.9µM	-	?	-
Cc1cc(=O)oc2c3c(cc(OCC(=O)NCC(=O)N[C@H](C(=O)O)C(C)C)c12)OC(C)(C)CC3	-	-	-	-
O=c1c(Cl)c(NCc2ccc(F)cc2)cnn1C12CC3CC(CC(C3)C1)C2	-	-	13.1µM	-
O=C(C1CCN(C2CCN(C/C(Cl)=C/c3ccccc3)CC2)CC1)N1CCOCC1	10.4µM	-	-	-
COc1cc([C@H]2OC[C@H]3[C@@H]2CO[C@H]3c2ccc(O)c(OC)c2)ccc1O	.	-	.	.
CCCCn1c(SCC(=O)Nc2cc(C(F)(F)F)ccc2Cl)nnc1C(CC)N(C)C (stereo unspecified)	?	-	8.3µM	-
Cc1c(OC(C)C(=O)NCCCN2CCCC2=O)ccc2c3c(c(=O)oc12)CCCC3 (stereo unspecified)	-	-	?	-
NC1=NC(=O)/C(=C/c2cccs2)S1	?	-	-	-
O=C(Cn1nc(C(F)F)cc1C1CC1)NCCC1=CCCCC1	3.3µM	-	-	-
